Structures can show the parent of a compound that is named as a salt. ± gives the standard deviation of the averaged measurements. In all, about 1,800 compounds were measured (“GFP- (p16Ink4a-) cell count relative to negative-control wells”: median about 0.99, lowest 2% from about 0.5 on). What follows is part of a selection rich in the lowest values, with near analogues and random picks from the rest.
tested on: mouse p16Ink4a+/- lung fibroblasts (INKBRITE, bleomycin-injured); assay: GFP- (p16Ink4a-) cell count relative to negative-control wells (fold of vehicle); higher = more p16Ink4a- cells surviving; conditions: 1 µM; 3 days

Row | Structure (SMILES) | GFP-
1 | O=c1cc(-c2ccccc2)oc2cc(O)cc(O)c12 [Chrysin] | 0.996
2 | Cn1nc(C(C)(C)C)cc1C(=O)N[C@@H](Cc1cccc(Cl)c1)C(=O)NCC#N [Cathepsin Inhibitor 1] | 1.01
3 | Nc1nc(N)c(N=O)c(OCC2CCCCC2)n1 | 1.07
4 | C[C@H](CCC(=O)O)[C@H]1CC[C@H]2[C@@H]3C[C@H](O)[C@@H]4C[C@H](O)CC[C@]4(C)[C@H]3CC[C@]12C [Hyodeoxycholic acid (HDCA)] | 0.901
5 | O=C1Nc2ccc(I)cc2/C1=C/c1cc(Br)c(O)c(Br)c1 | 1.02
6 | O=C(O)CCc1ccc(NCc2cccc(Oc3ccccc3)c2)cc1 | 0.98
7 | COc1ccc2c(c1)c(CC(=O)N1CCOCC1)c(C)n2C(=O)c1ccc(Cl)cc1 | 1.15
8 | C=CCc1ccc(O)c(-c2ccc(O)c(CC=C)c2)c1 [Honokiol] | 0.883
9 | CC(=O)/N=c1/sc(S(N)(=O)=O)nn1C [Methazolamide] | 1.16
10 | N=C(N)Nc1ccc(C(=O)Oc2ccc3cc(C(=N)N)ccc3c2)cc1 [Nafamostat] | 1.16
11 | CC(C)C1CCC(C(=O)N[C@H](Cc2ccccc2)C(=O)O)CC1 (stereo partly drawn) [Nateglinide] | 1.06
12 | C/C(=N\NC(=S)N1CCC1)c1ccccn1 | 0.4
13 | N[C@H]1C[C@@H]1c1ccc(-c2cccc(O)c2)cc1 | 1.01 ± 0.044
14 | Nc1ccc(S(=O)(=O)Nc2ccccn2)cc1 [Sulfapyridine] | 0.965
15 | O=S(=O)(O)c1cc(O)ccc1O [Ethamsylate] | 0.995
16 | CCOC(=O)c1c(CSc2ccccc2)n(C)c2cc(Br)c(O)c(CN(C)C)c12 [Arbidol HCl] | 0.933
17 | Cn1cc(-c2ccc3ncc(Cc4ccc5ncccc5c4)n3n2)cn1 | 1.01
18 | O=C(O)c1ccccc1 [Benzoic Acid] | 1.05
19 | CC(=O)O[C@]1(C(C)=O)CC[C@H]2[C@@H]3C[C@H](C)C4=CC(=O)C=C[C@]4(C)[C@@]3(F)[C@@H](O)C[C@@]21C [Fluorometholone Acetate] | 1.14
20 | Nc1cc(C(Cl)=C(Cl)Cl)c(S(N)(=O)=O)cc1S(N)(=O)=O [Clorsulon] | 1.08
21 | C=C1/C(=C\C=C2/CCC[C@]3(C)[C@@H]([C@H](C)CCCC(C)(C)O)CC[C@@H]23)C[C@@H](O)C[C@@H]1O [Calcitriol, DN-101] | 1.39
22 | C=C1CC[C@H](O)C/C1=C/C=C1\CCC[C@]2(C)[C@@H]([C@H](C)CCCC(C)(C)O)CC[C@@H]12 [Calcidiol] | 1.2

Row | Structure (SMILES) | GFP-
23 | Cc1onc(-c2c(Cl)cccc2Cl)c1C(=O)N[C@@H]1C(=O)N2[C@@H]1SC(C)(C)[C@@H]2C(=O)O [Dicloxacillin] | 0.966
24 | Cc1nc(O)c2cc(CN(C)c3ccc(C(=O)N[C@@H](CCC(=O)O)C(=O)O)s3)ccc2n1 [Raltitrexed] | 1.01
25 | CC(C)C[C@H](NC(=O)[C@H](Cc1ccccc1)NC(=O)c1cnccn1)B(O)O [Bortezomib] | 0.294
26 | Cc1cc(CN2CCN(c3c(Br)cnc4[nH]c(-c5ccc(N6CCN(C)CC6)cc5)nc34)CC2)no1 | 0.664 ± 0.17
27 | Cc1c[nH]c(-c2cnc(NCCNc3ccc(C#N)cn3)nc2-c2ccc(Cl)cc2Cl)n1 | 1.14
28 | Cc1ccc(F)c(NC(=O)Nc2ccc(-c3cccc4[nH]nc(N)c34)cc2)c1 [Linifanib] | 0.965
29 | CC(=O)O[C@]1(C(C)=O)CC[C@H]2[C@@H]3C=C(Cl)C4=CC(=O)[C@@H]5C[C@@H]5[C@]4(C)[C@H]3CC[C@@]21C [Cyproterone Acetate] | 1.14
30 | COc1cccc2c1C(=O)c1c(O)c3c(c(O)c1C2=O)C[C@@](O)(C(C)=O)C[C@@H]3O[C@H]1C[C@H](N)[C@H](O)[C@H](C)O1 [Daunorubicin] | 0.754
31 | CC1(C)CCC(c2ccc(Cl)cc2)=C(CN2CCN(c3ccc(C(=O)NS(=O)(=O)c4ccc(N[C@H](CCN5CCOCC5)CSc5ccccc5)c(S(=O)(=O)C(F)(F)F)c4)cc3)CC2)C1 [Navitoclax] | 0.944
32 | O=C1C(Cl)=C(N2CCOCC2)C(=O)N1c1ccc(Cl)c(Cl)c1 | 1.05
33 | CC(C)c1ccc(NC(=O)Cn2cnc3c2c(=O)n(C)c(=O)n3C)cc1 | 0.98
34 | CC(C)C[C@@H](C=O)NC(=O)[C@H](CC(C)C)NC(=O)[C@H](CC(C)C)NC(=O)OCc1ccccc1 | 0.302
35 | CNC(=O)c1ccc(N2C(=S)N(c3ccc(C#N)c(C(F)(F)F)c3)C(=O)C2(C)C)cc1F [Enzalutamide] | 1.11
36 | Sc1ncnc2[nH]cnc12 [Mercaptopurine] | 1.05
37 | CN(NC(=O)CC(=O)NN(C)C(=S)c1ccccc1)C(=S)c1ccccc1 [Elesclomol] | 0.277
38 | COC(=O)[C@H](Cc1ccccc1)NC(=O)[C@@H](N)CC(=O)O [Aspartame] | 0.966
39 | CN1CC[C@@H](c2c(O)cc(O)c3c(=O)cc(-c4ccccc4Cl)oc23)[C@@H]1CO | 0.807
40 | C#Cc1cccc(Nc2ncnc3cc4c(cc23)OCCOCCOCCO4)c1 [Icotinib] | 0.916
41 | NS(=O)(=O)c1cc2c(cc1Cl)NCNS2(=O)=O [Hydrochlorothiazide] | 1.06
42 | Cc1ccc(-n2sc(=O)n(Cc3ccc(F)cc3)c2=O)cc1 | 1.1
43 | Cc1c(OCC(F)(F)F)ccnc1C[S@@](=O)c1nc2ccccc2[nH]1 [Dexlansoprazole] | 0.956
44 | CCCCN1CCCCC1C(=O)Nc1c(C)cccc1C (stereo not drawn) [Bupivacaine] | 1.13

Row | Structure (SMILES) | GFP-
45 | COc1ccc(-c2ccc3cc(C(=O)O)ccc3c2)cc1C12CC3CC(CC(C3)C1)C2 [Adapalene] | 1.05
46 | O=c1cc(N2CCOCC2)oc2c1ccc1ccccc12 | 1.03
47 | COC[C@H](NC(=O)c1cnc(C)s1)C(=O)N[C@@H](COC)C(=O)N[C@@H](Cc1ccccc1)C(=O)C1(C)CO1 (stereo partly drawn) [Oprozomib] | 0.381
48 | Cn1c(=O)cc(N2CCC[C@@H](N)C2)n(Cc2ccccc2C#N)c1=O [Alogliptin] | 0.943
49 | CN1CCN(S(=O)(=O)c2ccc(-c3cnc(N)c(C(=O)Nc4cccnc4)n3)cc2)CC1 | 0.998
50 | C[C@]12CC[C@@H]3c4ccc(O)cc4C[C@@H](CCCCCCCCCS(=O)CCCC(F)(F)C(F)(F)F)[C@H]3[C@@H]1CC[C@@H]2O (stereo partly drawn) [Fulvestrant] | 1.15
51 | C[C@@H]1CN(c2c(F)c(N)c3c(=O)c(C(=O)O)cn(C4CC4)c3c2F)C[C@H](C)N1 [Sparfloxacin] | 1.02
52 | O=C(NOCC(O)CO)c1cc(Br)c(F)c(F)c1Nc1ccc(I)cc1F (centres undefined) | 0.818
53 | COc1ccc(CCc2nc3cc(-c4c(C)noc4C)ccc3n2C[C@H](C)N2CCOCC2)cc1Cl | 0.854 ± 0.4
54 | CC(C)c1nc(CN(C)C(=O)N[C@@H](CCN2CCOCC2)C(=O)N[C@H](CC[C@H](Cc2ccccc2)NC(=O)OCc2cncs2)Cc2ccccc2)cs1 [Cobicistat] | 1.04
55 | COC(=O)[C@]12CCC(C)(C)C[C@@H]1[C@@H]1C(=O)C=C3[C@]4(C)C=C(C#N)C(=O)C(C)(C)[C@@H]4CC[C@@]3(C)[C@]1(C)CC2 [Bardoxolone Methyl] | 0.406
56 | CC[C@H]1OC(=O)[C@H](C)[C@@H](O[C@H]2C[C@@](C)(OC)[C@@H](O)[C@H](C)O2)[C@H](C)[C@@H](O[C@@H]2O[C@H](C)C[C@H](N(C)C)[C@H]2O)[C@](C)(O)C[C@@H](C)/C(=N/OCOCCOC)[C@H](C)[C@@H](O)[C@]1(C)O [Roxithromycin] | 0.988
57 | Cn1cnc(N)c2ncnc1-2 [3-Methyladenine] | 0.988
58 | Clc1ccc(Nc2nnc(Cc3ccncc3)c3ccccc23)cc1 [Vatalanib] | 0.918
59 | CN1CCC(NC(=O)c2cc(-c3c(O)cc(O)cc3Oc3ccc([N+](=O)[O-])cc3)on2)CC1 | 1.03
60 | Cc1c(C(=O)NN2CCCCC2)nn(-c2ccc(Cl)cc2Cl)c1-c1ccc(I)cc1 | 1.06
61 | CCC(=O)N1CCN(c2ccc(-n3c(=O)ccc4cnc5ccc(-c6cnc7ccccc7c6)cc5c43)cc2C(F)(F)F)CC1 [Torin 1] | 0.571
62 | Cc1c(-c2ccccc2)oc2c(C(=O)OCCN3CCCCC3)cccc2c1=O [Flavoxate] | 1.1
63 | COc1cccc2c1C(=O)c1c(O)c3c(c(O)c1C2=O)C[C@@](O)(C(=O)CO)C[C@@H]3O[C@H]1C[C@H](N)[C@H](O)[C@H](C)O1 [Doxorubicin] | 0.72
64 | Cn1cc(C2=C(c3ccc(Cl)cc3Cl)C(=O)NC2=O)c2ccccc21 | 0.845

Source: the supplement of paper PMC11060735
